Mtb bLac sens: beta-lactam sensitization of Mtb H37Rv; M. tuberculosis H37Rv growth with meropenem, percent inhibition; hit rate 0.27% among 330,000; inhibition, % at 25 µM; AID 434955; call rule not given here;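 note: growth measured after seven days incubation then overnight dye step; 0% = bacteria only wells and 100% = bacteria with antibiotic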
RecA intein inh: inhibitors of M. tuberculosis RecA intein splicing | inhibition, % (test concentration not listed) | cell-free RecA intein splicing, fluorescence | hit rate 0.75% among 290,000; in the data active = inhibition above about 30%;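 note: 0% = vehicle wells and 100% = reference inhibitor control wells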
UGM FP inh: blocks M. tuberculosis UGM enzyme. P9WIQ1. purified UGM, fluorescence polarization probe displacement. inhibition, % at 10 µM. hit rate 0.06% among 320,000; in the data active = inhibition above about 10%, passing the limit was not always enough
Target sequence (P9WIQ1 whole entry, looked up): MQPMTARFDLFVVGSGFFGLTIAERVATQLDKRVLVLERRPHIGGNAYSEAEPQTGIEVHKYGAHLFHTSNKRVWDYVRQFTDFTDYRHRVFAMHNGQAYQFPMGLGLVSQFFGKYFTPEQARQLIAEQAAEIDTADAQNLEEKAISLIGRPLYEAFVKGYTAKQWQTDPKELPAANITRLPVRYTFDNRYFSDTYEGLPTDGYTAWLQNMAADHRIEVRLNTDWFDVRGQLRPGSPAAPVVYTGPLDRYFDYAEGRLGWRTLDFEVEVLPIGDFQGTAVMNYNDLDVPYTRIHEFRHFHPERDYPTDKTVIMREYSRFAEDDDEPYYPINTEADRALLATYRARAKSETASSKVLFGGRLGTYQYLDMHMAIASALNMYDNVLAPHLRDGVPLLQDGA
GDH-TPI counter-1: inhibits GDH-TPI coupling enzymes, artifact for Mtb FBA screen. GDH-TPI coupled enzyme counterscreen, NADH absorbance. inhibition, % at 4.8 µM. hit rate 1.2% among 360,000. AID 588335; in the data active = inhibition above about 30%;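 note: 0% = DMSO wells and 100% = wells lacking the enzyme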
Rv3671c inh: inhibits the M. tuberculosis serine protease Rv3671c. P9WHR9. inhibition, % at 5.96 µM. hit rate 0.048% among 320,000. AID 2606; in the data active = inhibition above about 38%;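 note: extracellular domain of Rv3671c used as enzyme; 0% = enzyme with DMSO and 100% = no enzyme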
FBA Mtb inh: inhibits M. tuberculosis FBA enzyme | AID 588726 | P9WQA3 | inhibition, % at 1 µM | purified M. tuberculosis FBA, fluorescence read-out | hit rate 2.3% among 360,000;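 note: 0% = vehicle and 100% = reference inhibitor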
Mtb FBA confirm: confirmation of M. tuberculosis fructose-bisphosphate aldolase inhibitors. inhibition, % at 1 µM. shares compounds with FBA Mtb inh. hit rate 78% among 5,600. purified M. tuberculosis FBA, fluorescence read-out;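 note: 0% = vehicle wells and 100% = reference inhibitor wells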
GDH-TPI counter-2: counter-screen for M. tuberculosis FBA inhibitors: GDH-TPI coupled enzyme inhibition; shares compounds with FBA Mtb inh; GDH-TPI coupled enzyme counterscreen, fluorescence; inhibition, % at 1 µM; hit rate 81% among 5,600; AID 652141; in the data active = inhibition above about 10%
GDH-TPI dose: inhibits GDH-TPI coupling enzymes in dose response | shares compounds with FBA Mtb inh | GDH-TPI coupled enzyme assay, fluorescence, artifact counterscreen | IC50, µM | hit rate 79% among 170 | AID 652145; call rule not given here
The depositor's hits bear a star; ? = inconclusive; . = not tested or not shown; + = active, no number. Most compounds without a hit are left out; they make up all but 4% or so of the library. Cut-off read from the data, not from the text of the source, unless noted: active = inhibition above about 27%; inactive = the rest.

SMILES	Mtb bLac sens	RecA intein inh	UGM FP inh	GDH-TPI counter-1	Rv3671c inh	FBA Mtb inh	Mtb FBA confirm	GDH-TPI counter-2	others
N=c1c(S(=O)(=O)c2ccc(Br)cc2)cc2c(=O)n3ccccc3nc2n1Cc1ccccc1	1.3	2.9	2.1	6.3	-3.1	1.1	.	.
O=C(O)c1ccc(N=N/C(=N\Nc2ccc(C(=O)O)cc2)c2ccccc2)cc1	10.0	1.5	4.5	11.2	14.2	-12.5	.	.
O=C(c1ccccc1F)N1CCN(C(=O)C2CC2)CC1	?	.	-0.6	4.5	-9.8	0.3	.	.
COC(=O)CSc1nnc([C@H](Cc2ccccc2)NC(=O)OC(C)(C)C)o1	99.6	0.4	0.6	0.0	0.1	44.4*	67.2*	64.4*
Cc1c(OCC(=O)NCCCn2ccnc2)ccc2c3c(c(=O)oc12)CCCC3	69.5	1.5	-1.2	7.8	0.9	30.8*	75.6*	63.7*
C#CCOC(=O)CCCN1C(=O)c2cccc3cccc(c23)C1=O	.	.	.	22.1	.	32.4*	156.3*	121.1*
C=CC[C@H](CC(=O)NCCO)C(=O)NC[C@@H](OC(=O)[C@H](CC=C)CC(=O)OC(C)(C)C)c1ccccc1	-2.7	.	-2.7	-6.8	0.0	4.4	.	.
O=c1[nH]c(=S)n(C2CC2)c(O)c1/C=N/Nc1ccccc1	37.8	-8.8	.	18.7	-6.4	-5.1	.	.
CCCC(NS(=O)(=O)c1ccc(C)cc1)C(=O)O (centres undefined)	-5.9	-1.2	3.6	-11.3	4.6	-3.0	.	.
CCOC(=O)Cc1cc(-c2ccc(OC)cc2)nc2ccc3ccccc3c12	12.2	0.3	-2.5	3.3	-22.2	35.3*	110.4*	89.4*
COC(=O)c1ccc2c(c1)C(C)(C)C(/C=C/c1ccccc1O)=[N+]2C	20.7	.	-6.0	4.3	-351.0	15.1	.	.
COc1ccc(-c2coc3c(CN4CCCCC4C)c(O)ccc3c2=O)cc1 (centres undefined)	0.6	-1.6	0.9	-2.2	9.1	77.6*	69.6*	45.6*
CCOC(=O)C1=C(COC(=O)CCOc2ccccc2C)NC(=O)NC1C (centres undefined)	-8.3	1.2	1.7	15.2	0.0	4.6	.	.
CCc1cc2c(=O)c(-c3ccc4c(c3)OCCO4)coc2c(CN2CCCCC2C)c1O (centres undefined)	2.1	-2.1	4.0	14.2	-1.0	45.1*	70.4*	70.5*
c1ccc(-c2cc3ccccc3cn2)cc1	0.3	.	1.7	1.7	2.1	2.9	.	.
CCCn1c2c(c(O)c(C(=O)NC)c1=O)CCCC2	-2.1	-2.6	0.6	-3.8	10.4	1.8	.	.
Cn1nc(-c2ccc(Cl)cc2)c2cc(C(=O)NCCCN3CCCC3)sc21	65.2	.	-0.9	13.0	-10.2	35.2*	80.8*	70.7*
Cc1cc(OCC(=O)NCCc2ccc(S(N)(=O)=O)cc2)c2c(C)c(C)c(=O)oc2c1	1.6	0.5	0.0	6.7	-2.6	64.8*	11.5	-0.6	GDH-TPI dose=1.96*
O=S(=O)(Nc1cccc2ccccc12)N1CCCC1	4.8	2.6	5.2	-4.8	-1.9	27.6*	71.7*	58.9*
COc1ccc2nc3ccccc3[n+]([O-])c2c1	.	.	.	14.9	.	4.2	.	.
Cn1cc(-c2cccc(C(F)(F)F)c2)cc(C#N)c1=O	-3.2	-2.8	-0.3	16.4	6.2	45.6*	93.9*	61.8*
COc1cccc2cc(C(=O)NC3CC4CCC3C4)oc12 (centres undefined)	13.3	1.0	-2.7	7.5	-1.8	1.1	.	.
CCCc1nc2oc3c(NCCOCCO)ncnc3c2c2c1COC(C)(C)C2	-8.7	-0.1	0.7	12.1	0.5	81.8*	95.8*	59.9*
Cc1nc2oc3c(NCC4CCCO4)ncnc3c2c2c1COC(C)(C)C2 (centres undefined)	-2.2	0.3	-3.6	10.9	4.4	102.2*	+	185.2*
CCN1CCN(c2c(S(=O)(=O)c3ccc(C)c(C)c3)cnc3ccc(F)cc23)CC1	-4.3	-2.1	-0.2	12.0	-0.6	1.8	.	.
SMILES	Mtb bLac sens	RecA intein inh	UGM FP inh	GDH-TPI counter-1	Rv3671c inh	FBA Mtb inh	Mtb FBA confirm	GDH-TPI counter-2	others
Cc1nc2c(C(=O)N3CCOCC3)cnn2c(C)c1Cc1ccc(Cl)cc1	2.9	2.6	0.7	20.1	-4.8	38.1*	199.9*	171.2*
CCOC(=O)c1n[nH]n2c1nc(=O)c1ccccc12	0.2	-1.0	-0.1	3.4	.	32.5*	116.3*	108.3*
Cc1ccc(C(c2nc3ccccc3[nH]2)n2c(-c3ccccc3)nc3ccccc32)cc1 (centres undefined)	.	.	.	.	.	27.7*	7.6	-0.7
Cc1ccn2cc(-c3cccc(NS(C)(=O)=O)c3)nc2c1	-1.8	-2.1	-0.7	3.5	2.5	37.2*	60.5*	31.1*
COc1ccc(-c2cc(C(=O)OCC(=O)N(C)C)c3ccccc3n2)cc1	71.0	-1.9	0.8	8.4	-10.3	3.7	.	.
COCC(C)n1c(SCC(=O)Nc2cccnc2Cl)nc2ccccc2c1=O (centres undefined)	.	.	.	-10.8	.	2.0	.	.
COc1cccc(C(NC(C)=O)c2nc(-c3cccc(O)c3)cs2)c1 (centres undefined)	.	.	.	10.6	.	4.8	.	.
OCc1nc2nc(Cl)c(Cl)nc2[nH]1	2.7	-4.5	0.9	27.0	-3.8	10.6	.	.
CN1C(=O)c2ccc(NC(=O)CCS(=O)(=O)c3ccccc3)cc2C1=O	-7.9	-2.9	-2.0	4.4	1.8	34.6*	83.0*	60.6*
COc1ccc(-c2ccc(C(=O)O)c(=O)[nH]2)cc1	-0.9	-5.2	-1.4	13.1	-2.2	71.2*	105.6*	81.4*
CCOC(=O)N1CCC(NC(=O)c2cc3cc4cc(OC)ccc4nc3o2)CC1	-0.7	0.5	0.8	16.8	8.8	86.1*	24.0	-5.1
Cc1ccc2nc(-c3ccccn3)oc2c1	-6.0	-3.7	-1.7	17.3	8.0	103.1*	41.7*	30.4*
Cc1cc(NC(=O)CCC(=O)N(Cc2cccs2)C(C)(C)C(=O)NC2CCCCC2)no1	15.1	0.9	-1.3	-2.2	-0.5	2.7	.	.
COc1ccccc1-c1cc(NC=O)c2ncc(-c3ccc(S(C)(=O)=O)cc3)n2c1	.	.	.	18.6	.	103.8*	+	+
CN1CCN(c2ccc(S(=O)(=O)N3CCOCC3)cc2NC(=O)CSCc2ccccc2)CC1	-6.5	.	1.6	-1.6	0.5	1.7	.	.
Cc1csc(SCC(=O)N(C)CC(=O)Nc2ccc(F)cc2)n1	-0.5	0.4	3.2	-5.7	1.0	27.9*	29.5*	13.1*
COc1ccc(C2=NN(c3nc(C(=O)O)cs3)C(O)(C(F)(F)F)C2)c(OC)c1 (centres undefined)	-2.0	3.0	0.1	26.4	-1.8	52.7*	79.0*	60.5*
CS(=O)(=O)c1ccc2nc(NC(=O)c3ccc(Cl)cc3)sc2c1	-10.1	.	-3.2	23.9	-0.3	5.7	.	.
